# Bioassay records (PubChem)
# Hits are enriched below; roughly 7.9% of the tested compounds scored in any of these assays.
# LASV entry inh – Lassa virus entry inhibition; Lassa virus pseudotype entry inhibition, cell reporter; Potency, µM (doses to about 37.9 µM), for the others: top-dose activity change, negative = inhibition, usual class: inhibitors; actives 1.2% (n = 300,000); calls by dose curve; tested in HEK293 cells; also: potency is read from the fitted curve at half-maximal effect; nearly all actives have a fitted effect of over 50% in size
# HCMV inh – inhibitors of human cytomegalovirus. HFF cells, HCMV-luciferase reporter, 72 h; hits give low values. activity change, negative = inhibition, % at 57.5 µM. actives 4.5% (n = 410,000). AID 1259415; in the data active = activity change below about -60%; inconclusive = no clear call, values can overlap the other calls; inactive = above about -39%
#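 Luciferase read-out from HCMV-luciferase-infected HFFs (MOI 1 PFU/cell) 72 h post infection at 37C; compounds added after 16 h cell attachment; activity normalized between buffer-only basal and Salinomycin (10uM) inhibitor controls.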
# Marburg entry inh – Marburg virus entry inhibition; Marburg virus pseudotyped entry inhibition, cell reporter; Potency, µM (titrated, usually from 37.8 µM), for inactives: at the highest dose activity change, negative = inhibition, most hits filed as inhibitors; actives 1.8% (n = 300,000); calls by dose curve; tested in HEK293 cells; also: potency is read from the fitted curve at half-maximal effect
# HCV inhibitor – blocks hepatitis C virus. Huh7.5.1 HCVcc-Cre infection, luciferase reporter, 44 h. Potency, µM (titrated, usually from 41.8 µM), without a hit: at the top dose activity change, negative = inhibition, most hits filed as inhibitors. actives 3.4% (n = 340,000); active = well fitted inhibition curve with a large enough effect; inconclusive = small, poorly fitted or top-dose-only effect, or another doubt; inactive = no such curve, though single readings can be large or run the other way; also: potency is read from the fitted curve at half-maximal effect
#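 Infectious HCVcc-Cre (~0.5 moi) was added to cells just after compound, with cells seeded 4 h earlier at 1,000 per well. Luciferase activity after 44 h culture reported infection; substrate was incubated 15 min at room temperature before reading.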
# FMDV antiviral – foot and mouth disease virus antiviral activity; Potency, µM (doses to about 57.9 µM), for inactives: at the top dose activity change, negative = inhibition, most hits filed as inhibitors; actives 1.2% (n = 410,000); FMDV antiviral cell-based qHTS; calls by dose curve; tested in HEK293T cells; also: read-out not given here; potency is read from the fitted curve at half-maximal effect; nearly all actives have a fitted effect of over 45% in size
# * hit, by the source's call; ? = inconclusive; . = not tested or not shown; ! = not active in a repeat; [ ] = dose if it differs, or a comment. % is scaled to controls: 0 for no effect and ±100 for the full control effect.
SMILES,LASV entry inh,HCMV inh,Marburg entry inh,HCV inhibitor,FMDV antiviral
Cc1ccc(CCNC(=O)c2cc3sccc3n2Cc2ccc(Cl)cc2)cc1,-9%[46.1 µM],.,-7%[46.1 µM],.,-28%
CC1CN(CC(=O)NCCC2COc3ccccc3O2)Cc2cc(Cl)ccc2O1 (stereo unspecified),.,.,.,.,-5%
Cc1ccc(NC(=S)NCCc2ccc(F)cc2)c(C)c1,13%,?,?,2%,12%
Cc1ccc(NC(=O)CN2C(=O)C3C4C=CC(C4)C3C2=O)cc1S(=O)(=O)N(C)C (stereo unspecified),-7%,-103*,-7%,16%,-5%
CN1CCN(C2=Cc3cc(Cl)ccc3Sc3cc(F)ccc32)CC1,10µM*,-9,?,7.1µM*,?
COc1ccc(NC2=NC(=S)N(c3ccccc3C)C23CCCCC3)cc1,0%,-18,-3%,2%,-15%
CC(C)Sc1ncc(Cl)c(C(=O)Nc2nnc(C(C)C)s2)n1,12%[46.1 µM],-3,-3%[46.1 µM],.,-24%
CC(NC(=O)c1ccco1)c1nnc2n1CCN(Cc1ccc(Cl)cc1)CC2 (stereo unspecified),.,.,.,.,2%
Cc1cccc(OCC(=O)Nc2ccc3nc(Nc4cccc(Cl)c4)cc(C)c3c2)c1,-18%[46.1 µM],-63*,.,.,-2%
COc1cc(/C=C/C(=O)N2CCCN(C(=O)/C=C/c3cc(OC)c(OC)c(OC)c3)CC2)cc(OC)c1OC,.,37,.,5%,-3%
O=C(Nc1ccc(N2CCN(C(=O)c3cccs3)CC2)c(Cl)c1)c1ccco1,-26%,15,?,?,-73%
COc1ccccc1OC(=O)c1ccc(SC)cc1OC,10µM*,-15,?,?,42%
Cc1ccccc1-c1noc(CCC(=O)Nc2cccc(C)c2C)n1,11%[46.1 µM],-3,-5%[46.1 µM],.,-14%
CCOC(=O)c1c(C)oc2c(Cl)cc(NS(=O)(=O)c3ccc(Cl)c(C)c3)cc12,18%[46.1 µM],13,?,.,3%
Cc1ccc(C(=O)C2C(=O)C3CCC2C3)cc1 (stereo unspecified),.,-73*,.,.,.
Cc1cc2oc(=O)cc(CN3CCCCC3C)c2cc1C(C)C (stereo unspecified),?,-35,-26%[46.1 µM],13µM*,-28%
O=C(c1ccc(CS(=O)(=O)c2ccc(Br)cc2)o1)N1CCN(c2ccc(F)cc2)CC1,-9%[46.1 µM],0,?,?,?
CCc1ccc(CN2CCc3nc(N4CCN(c5ccccc5F)CC4)ncc3C2)cc1,-5%[46.1 µM],-28,.,.,?
COc1ccc(NS(=O)(=O)c2cc(NC(=O)c3cnc(C)cn3)ccc2N2CCCC2)cc1,?,-65*,?,?,65%
Cc1nn(Cc2noc(C(=O)NCc3cccc(F)c3)n2)c(C)c1Br,-28%[46.1 µM],17,4%[46.1 µM],.,-18%
C#CCCC[C@@H]1OC(=O)CNC(=O)C([C@@H](C)CC)NC(=O)[C@@H]2CCCN2C(=O)C([C@@H](C)CC)OC(=O)[C@H](Cc2ccccc2)N(C)C(=O)[C@H](C(C)C)NC(=O)C1(C)C (stereo partly specified),.,?,.,.,-24%
O=C(Nc1cccc(-c2nc3ccccc3o2)c1)c1ccc(N2C(=O)C3C4C=CC(C4)C3C2=O)cc1 (stereo unspecified),?,-26,?,?,32µM*
COc1ccc(S(=O)(=O)N2c3ccc(F)cc3CCC2C)cc1 (stereo unspecified),.,-78*,.,3%,-26%
CCOc1ccc(CN2CCN(S(=O)(=O)c3ccc(NC(C)=O)cc3)CC2)cc1OC,0%,11,0%,-29%,.
COc1cc2cnncc2cc1OC,-7%,89,-3%,15%,18%
SMILES,LASV entry inh,HCMV inh,Marburg entry inh,HCV inhibitor,FMDV antiviral
CCOc1ccc(CCN2C(=S)N([C@@H](CC(C)C)CN3CCCC3CN3C(=S)NC[C@@H]3Cc3ccc(O)cc3)C[C@@H]2CC(C)C)cc1 (stereo partly specified),.,?,.,?,-26%
COc1ccccc1C(=O)NCC1CCN(c2ccc(S(=O)(=O)N3CCOCC3)cc2)CC1,-6%,-76*,-30%,?,.
C=C(C)C(=O)Oc1ccc(N=Nc2ccc(C)cc2)ccc1=O,?,0,?,11µM*,?
O=[N+]([O-])c1ccc(CNc2ccc(Cl)cc2)s1,3.5µM*,48,?,10%,?
CCC(=O)N1c2ccccc2CC1C(=O)NCCN1CCN(c2cccc(C(F)(F)F)c2)CC1 (stereo unspecified),-3%[46.1 µM],-15,.,.,-23%
COc1cccc(OCc2cc(=O)n3cc(C)sc3n2)c1,-14%[46.1 µM],38,9%[46.1 µM],.,39%
CCN(CC)CCCNC(=O)CSc1c2c(nc3cc(Cl)ccc13)CCCC2,?,-107*!,?,10µM*,32µM*
Cc1nnc2c3ccccc3c(-c3ccccc3)nn12,?,-66*,?,-2%,.
CCOC(=O)N1CCN(C(=O)CSCC(=O)Nc2nc(-c3ccc(C)cc3)cs2)CC1,.,5,.,11µM*,-21%
COc1ccc(-c2cc(C(=O)Nc3c(C)nn(Cc4ccccc4C)c3C)no2)cc1,-14%[46.1 µM],-21,-1%[46.1 µM],.,-12%
COc1ccc(NC(=O)c2cc([N+](=O)[O-])ccc2N2CCCCC2)cc1,-2%[46.1 µM],?,-23%[46.1 µM],?,-2%
CC(=O)c1ccc2c(c1)N(CCCN(C)C)c1ccccc1S2,.,9,.,?,-26%
CCOc1ccc(NC(=O)CN2CCN(c3ccc(Cl)cc3)CC2)cc1,?,-2,.,.,-29%
Cc1ccc(-n2c(=O)[nH]c3cc(C(=O)NCc4ccccc4)ccc3c2=O)cc1,1%[46.1 µM],-3,0%[46.1 µM],.,-3%
COc1ccccc1OCc1nnc(SCC(=O)Nc2ccc(C)cc2)n1C,0%,1,11%,-16%,-22%
COc1cc(-c2cc(OC)c3c(C)oc(C)c3c(=O)c2)ccc1OC(=O)c1ccc(C)cc1,9%[46.1 µM],12,?,.,?
C=C1CCN(c2ccc(C(=O)NCCC)cc2[N+](=O)[O-])CC1,.,-1,.,10µM*,4%
Cc1ccccc1Oc1cc(-n2ncc(Cl)c(Cl)c2=O)ncn1,?,-105*,?,?,4.5µM*
CCC(=O)c1ccc2c(c1)N(CCCN(C)C)c1ccccc1S2,?,18,21µM*,?,-16%
COc1ccccc1/C=N/NC(=O)CSc1cc(C)nc2ccccc12,?,-82*,?,-28%,-27%
CCCc1cc(=O)oc2cc(C)c3c(-c4cccc(OC)c4)coc3c12,5%[46.1 µM],-2,-3%[46.1 µM],.,-15%
COc1ccc(OCc2cc(C(=O)NCCN3CCCc4ccccc43)no2)c(Cl)c1,?,25,-25%,11µM*,-18%
CCOC(=O)c1cccc(NC(=O)c2cc(S(=O)(=O)N3CCCC3)cn2C)c1,4%[46.1 µM],7,.,.,10%
O=C(Nc1ncc(Cc2cccc([N+](=O)[O-])c2)s1)c1ccco1,.,-72*,.,?,7%
CCOc1ccc2nc(NC(=O)C3CCCN(S(=O)(=O)c4cccs4)C3)sc2c1 (stereo unspecified),?,-24,?,14µM*,?
Cc1ccccc1OCC(=O)Nc1nnc(S(=O)(=O)N2CCCCCC2)s1,2%[46.1 µM],2,.,.,2%
O=C(Nc1ccc2c(c1)OCCO2)c1cc2ccccc2o1,7.9µM*,117,4µM*,22µM*,-35%
